{"source": "PubChem BioAssay AID2546", "about": "(National Center for Advancing Translational Sciences (NCATS), 2010)", "note": "Out of some 310,000 compounds screened, about 11,000 (3.5%) were called active. Another 8% or so got no clear call; they are omitted. Shown is part of a subset that was picked to be rich in actives. A number with no mark means an inactive call. The call rests on the fitted dose curve; in most records, active means well fitted inhibition curve with a large enough effect; inconclusive means small, poorly fitted or top-dose-only effect, or effect the other way; inactive means flat fitted curve, though single readings scatter. On the % scale 0 is the no-effect control and ±100 the full control effect; potency means the concentration at half of the fitted maximal effect."}
{"test": "VP16 counterscreen qHTS for inhibitors of ROR gamma transcriptional activity;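 further: Gal4-VP16 expression switched on by copper sulfate through the metallothionein promoter; nearly all actives have a fitted effect of over 50% in size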", "details": "Drosophila S2 Gal4-VP16 UAS-luciferase, luminescence, 20 h; series mostly up to 53.6 µM; activity, negative = inhibition: at the top concentration"}
{"smiles": "COCCn1c(SCC(=O)N2CCCCCC2)nc2c(c1=O)SCC2", "activity, negative = inhibition": "4.31%"}
{"smiles": "COc1ccc(C(=O)NCc2nnc(SCC(=O)NC3=NCCS3)n2C)cc1", "activity, negative = inhibition": "2.32%"}
{"smiles": "Cc1cc(F)ccc1NC(=S)NCCc1ccccc1", "Potency": "5.62 µM (active)"}
{"smiles": "COc1ccc(-c2csc(NC(=O)c3ccc(N4C(=O)CCC4=O)cc3)n2)cc1OC", "activity, negative = inhibition": "-0.532%"}
{"smiles": "CCOC(=O)c1cnc(Nc2nc3ccccc3o2)nc1CSC(=S)N1CCCCC1", "Potency": "1 µM (active)"}
{"smiles": "COc1ccc(N2C(=O)CNC2=S)cc1", "activity, negative = inhibition": "-1.96%"}
{"smiles": "CC(=O)Nc1ccc(NC(=O)CN2C(=O)COc3ccc(S(=O)(=O)N4CCCCC4)cc32)cc1", "activity, negative = inhibition": "-2.53%"}
{"smiles": "COc1cc(C(C(=O)NC2CCCC2)N(Cc2ccccc2)C(=O)c2snc(C(N)=O)c2N)ccc1O", "note": "(stereo not given)", "activity, negative = inhibition": "-16.6%"}
{"smiles": "CCN(CC)CCOc1ccc2c(c1)C(=NNC(=O)c1ccccn1)c1cc(OCCN(CC)CC)ccc1-2", "Potency": "10 µM (active)"}
{"smiles": "C=CCn1c(=O)c(C(=O)NCc2ccc3c(c2)OCO3)c(O)c2ccccc21", "activity, negative = inhibition": "-4.31%"}
{"smiles": "O=C1C(=O)N(CCN2CCOCC2)C(c2cccc(Cl)c2)/C1=C(/O)c1ccc2c(c1)OCO2", "note": "(stereo not given)", "activity, negative = inhibition": "6.2%"}
{"smiles": "CCC(CC)COC(=O)C1=C(C)NC(=O)NC1c1ccc([N+](=O)[O-])cc1", "note": "(stereo not given)", "activity, negative = inhibition": "-3.51%"}
{"smiles": "CC(C)C[C@@H](NC(=O)[C@H]1CCCN1C(=O)Cc1ccccc1)C(N)=O", "activity, negative = inhibition": "-3.88%"}
{"smiles": "O=C(CN1C(=O)COc2ccc(Cl)cc21)Nc1ccc(N2CCOCC2)cc1", "activity, negative = inhibition": "-5.32%"}
{"smiles": "CCOCCCN(C)C1CCN(C(=O)c2oc3ccccc3c2NC(=O)COc2cccc(C)c2)CC1", "activity, negative = inhibition": "-2.07%"}
{"smiles": "COc1ccccc1-c1sc2ccccc2c1-c1ccc(C(C)=O)cc1", "activity, negative = inhibition": "21.8%"}
{"smiles": "COc1cc2ccccc2cc1C(=O)Nc1ccccc1C", "activity, negative = inhibition": "12.7%"}
{"smiles": "COc1ccccc1C(=O)NC(=S)Nc1ccccc1N1CCCCC1", "Potency": "10 µM (active)"}
{"smiles": "C(=N\\n1cnnc1)/c1cccnc1", "activity, negative = inhibition": "-11.9%"}
{"smiles": "OC(CNCCc1ccc(Cl)cc1Cl)COc1ccccc1", "note": "(stereo not given)", "activity, negative = inhibition": "-1.98%"}
{"smiles": "CC(C)(C)CC(C)(C)NCC(O)COCCOc1ccc(Br)cc1", "note": "(stereo not given)", "Potency": "11.2 µM (active)"}
{"smiles": "CCCOc1ccc(-c2c(C(=O)N/N=C/c3ccco3)nnn2-c2nonc2N)cc1", "Potency": "15.8 µM (active)"}
{"smiles": "COc1ccc(C(=O)NC(=S)N2CCCCC2c2cccnc2)cc1OC", "note": "(stereo not given)", "Potency": "17.8 µM (active)"}
{"smiles": "Cc1cccc(S(=O)(=O)N2CN(CC3CCCO3)c3nc4ccccc4nc32)c1", "note": "(stereo not given)", "activity, negative = inhibition": "5.1%"}
{"smiles": "Cc1cc(C)c(SCCc2ccncc2)c(C)c1", "Potency": "11.2 µM (active)"}
{"smiles": "Cc1nc2cc(C(F)(F)F)ccc2n1CCNc1nc(-c2cc(Cl)c(N)c(Cl)c2)cs1", "Potency": "inactive"}
{"smiles": "COc1ccc(-c2csc(NC3OC(=O)c4ccccc43)n2)cc1", "note": "(stereo not given)", "activity, negative = inhibition": "9.71%"}
{"smiles": "O=C(NCCN1CCOCC1)c1ccc(/C=C2\\Sc3ccccc3N(Cc3ccc(F)cc3)C2=O)cc1", "activity, negative = inhibition": "-28.8%"}
{"smiles": "O=C(Nc1ccc(Cl)c(Cl)c1)c1ccccc1NC(=O)C1CC=CCC1C(=O)O", "note": "(stereo not given)", "activity, negative = inhibition": "2.06%"}
{"smiles": "CS(=O)(=O)c1ccc2nc(NC(=O)c3ccc(N4CCCC4=O)cc3)sc2c1", "activity, negative = inhibition": "-7.58%"}
{"smiles": "Brc1ccc2ncnc(NCc3cccnc3)c2c1", "activity, negative = inhibition": "3.99%"}
{"smiles": "COc1ccc(N2CCC(N3CCN(C)C(CCO)C3)CC2)cc1", "note": "(stereo not given)", "activity, negative = inhibition": "-1.4%"}
{"smiles": "Cn1c(=O)[nH]c(=O)c2c1nc(N1CCN(C(c3ccccc3)c3ccccc3)CC1)n2CCO", "activity, negative = inhibition": "-3.53%"}
{"smiles": "COc1ccc(NC(=O)Nc2cccc3cccnc23)cc1", "activity, negative = inhibition": "3.34%"}
{"smiles": "Clc1ccc(-c2nnc(SCc3nc4ccccc4s3)o2)cc1", "activity, negative = inhibition": "24.3%"}
{"smiles": "COc1ccc(-n2ncc3c(SCC(=O)NNC(C)=O)ncnc32)cc1", "activity, negative = inhibition": "-6.63%"}
{"smiles": "CC(=O)c1ccc(N2CCN(CC(=O)Nc3ccccc3N3CCOCC3)CC2)cc1", "activity, negative = inhibition": "-11.4% [at 10 µM]"}
{"smiles": "Cc1c(NC(=O)/C=C/C(=O)O)cccc1[N+](=O)[O-]", "activity, negative = inhibition": "-4.39%"}
{"smiles": "COc1cc(NS(=O)(=O)c2ccc(NC(=S)NC(=O)c3ccccc3)cc2)nc(OC)n1", "activity, negative = inhibition": "10.4%"}
{"smiles": "COc1ccc(NC(=O)CCS(=O)(=O)c2cc3c(cc2Cl)NC(=O)CO3)cc1OC", "activity, negative = inhibition": "-4.94%"}
{"smiles": "O=C(CCCC(=O)N1CCN(c2cccc(Cl)c2)CC1)c1ccccc1", "activity, negative = inhibition": "1.45%"}
{"smiles": "COc1cccc(C(C(=O)NC2CCCC2)N(C(=O)c2ccco2)c2cccc(C(C)=O)c2)c1OC", "note": "(stereo not given)", "activity, negative = inhibition": "8.49%"}
{"smiles": "NC(=O)C(=O)N/N=C/c1ccc([N+](=O)[O-])o1", "Potency": "11.2 µM (active)"}
{"smiles": "COC(=O)c1cc(NC2c3ccccc3C(=O)N2c2ccc(Cl)cn2)cc(C(=O)OC)c1", "note": "(stereo not given)", "Potency": "11.2 µM (active)"}
{"smiles": "COC(=O)c1cc(S(=O)(=O)NCC2CCN(Cc3ccc(Cl)cc3)CC2)cn1C", "activity, negative = inhibition": "-12.2%"}
{"smiles": "CC1CCN(c2ccc(C(=O)Nc3nnc(C4CC4)s3)cc2[N+](=O)[O-])CC1", "Potency": "17.8 µM (active)"}
{"smiles": "C/C(=N\\Nc1nncc2ccccc12)c1ccc(Cl)c([N+](=O)[O-])c1", "activity, negative = inhibition": "-10.6%"}
{"smiles": "CSc1sc(C(=O)NNC(=O)c2ccc(Cl)cc2)c2c1C=CCC2", "activity, negative = inhibition": "4.81%"}
{"smiles": "O=C1CCC(C(=O)N2CCN(c3ccccc3Cl)CC2)CN1CC1CCCCC1", "note": "(stereo not given)", "activity, negative = inhibition": "0.387%"}
{"smiles": "Cc1cc(-c2ccc(C)c(S(=O)(=O)NCCCN(Cc3ccccc3)C(C)C)c2)on1", "activity, negative = inhibition": "13.3%"}
{"smiles": "CN(C)CCN(C(=O)C1=COCCO1)c1nc2ccc(Cl)cc2s1", "activity, negative = inhibition": "1.38%"}
{"smiles": "O=C1NCC(=O)N(Cc2ccccc2)/C1=C/c1ccccc1", "activity, negative = inhibition": "0.172%"}
{"smiles": "CC1CCN(S(=O)(=O)c2ccc3c(ccn3CC(=O)O)c2)CC1", "activity, negative = inhibition": "0.253%"}
{"smiles": "CC1CN(C(=O)CCC(=O)NCCCN2CCC(Cc3ccccc3)CC2)c2cc(Cl)ccc2O1", "note": "(stereo not given)", "activity, negative = inhibition": "-15.4%"}
{"smiles": "S=C(NCc1ccc(Cl)cc1)NC12CC3CC(CC(C3)C1)C2", "Potency": "3.16 µM (active)"}
{"smiles": "OCCNc1nc2ccccc2n1-c1ncnc2sc3c(c12)CCC3", "Potency": "10 µM (active)"}
{"smiles": "CN(c1ccccc1)S(=O)(=O)c1ccc(Cl)c(C(=O)NCCc2c[nH]c3ccccc23)c1", "activity, negative = inhibition": "-1.77%"}
{"smiles": "CCN(CC)c1ccc(/C=N/Nc2nc(C)cc(C)n2)c(O)c1", "Potency": "4.47 µM (active)"}
{"smiles": "COc1ccc(CN2CCNC(=O)C2CC(=O)NCc2cn[nH]c2-c2ccccc2)c(F)c1", "note": "(stereo not given)", "activity, negative = inhibition": "-5.29%"}
{"smiles": "CCOC(=O)COn1c(=O)c(-c2ccc(OCC)cc2)[n+]([O-])c2ccccc21", "activity, negative = inhibition": "-6.45%"}
{"smiles": "Cc1cc(SCC(=O)c2ccccc2)nc(SCC(=O)c2ccccc2)n1", "activity, negative = inhibition": "-16.5%"}
{"smiles": "Cc1nn(-c2ccccc2)c(C)c1C(=O)OCC(=O)NC(=O)NC1CCCCC1", "activity, negative = inhibition": "1.2%"}
{"smiles": "CC(=O)Oc1ccc(-c2cccc(C(=O)N3CCCCC3)c2)cc1", "activity, negative = inhibition": "7.3%"}
{"smiles": "CCC(C(=O)NCc1cccnc1)n1nc(C)c2sc3ccccc3c2c1=O", "note": "(stereo not given)", "activity, negative = inhibition": "-10.1%"}
{"smiles": "COc1ccccc1-n1c(SCC(=O)Nc2cccc(C(=O)O)c2)nnc1-c1ccccc1O", "activity, negative = inhibition": "-1.31%"}
{"smiles": "O=C(c1ccc(Cl)cc1)n1cnc2ccccc21", "activity, negative = inhibition": "-13%"}
{"smiles": "C=CCNC(=S)N/N=C/c1ccc(OCc2ccccc2)cc1", "activity, negative = inhibition": "11.6%"}
{"smiles": "COCCN(C(=O)CCC(=O)Nc1nccs1)C(C(=O)NCCC(C)C)c1ccc(F)cc1", "note": "(stereo not given)", "Potency": "3.55 µM (active)"}
{"smiles": "COc1ccc(C(=O)NC(=S)N2CCNC(=O)C2CC(=O)OC(C)C)cc1", "note": "(stereo not given)", "Potency": "10 µM (active)"}
{"smiles": "CCOc1nc(-c2ccc(OC)cc2)ccc1-c1noc(-c2cc(OC)c(OC)c(OC)c2)n1", "activity, negative = inhibition": "-19.4%"}
